This note sets out measurements from PubChem BioAssay.

In this assay the target is E3 ubiquitin-protein ligase XIAP (Homo sapiens) (UniProt P98170). The assay can be described thus: XIAP binders, primary screen, biophysical, small-molecule microarray, fluorescence 635 nm (AID 1181).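 Further: score merges 667 nm emission and signal to noise over triplicate slides.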 The settings on record: small-molecule microarray binding, higher = more signal.
Chain of E3 ubiquitin-protein ligase XIAP (Homo sapiens) (P98170 whole entry, looked up): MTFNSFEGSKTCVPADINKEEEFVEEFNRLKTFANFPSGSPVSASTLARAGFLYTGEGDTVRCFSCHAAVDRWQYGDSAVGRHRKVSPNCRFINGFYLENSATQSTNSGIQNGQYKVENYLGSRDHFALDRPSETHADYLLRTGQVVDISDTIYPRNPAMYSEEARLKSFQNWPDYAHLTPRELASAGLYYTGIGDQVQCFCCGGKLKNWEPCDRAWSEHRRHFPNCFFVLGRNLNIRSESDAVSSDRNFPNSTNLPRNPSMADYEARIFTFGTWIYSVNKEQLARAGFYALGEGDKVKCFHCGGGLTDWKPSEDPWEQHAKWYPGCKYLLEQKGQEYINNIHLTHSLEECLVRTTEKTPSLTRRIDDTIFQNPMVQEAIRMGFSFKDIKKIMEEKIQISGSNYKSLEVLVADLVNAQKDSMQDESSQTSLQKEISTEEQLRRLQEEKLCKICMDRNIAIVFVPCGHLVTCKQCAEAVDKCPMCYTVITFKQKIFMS
As for `Cc1ccc(S[C@]2(C(=O)NC(C)C)CC(=O)N(C(C)C)[C@@H]2c2ccc(CO)cc2I)cc1`, the composite z-score came out at 0.158.
`C=C(/C(=C/C[C@@H](OC(C)=O)c1ccc(CO)o1)c1cc(C(=O)OC)ccc1OC)C(C)C` showed a composite z-score of 0.146.
The value for `COc1ccc(CCNC(=O)[C@@]2(Cc3ccccc3I)c3ccccc3C(=O)N(Cc3ccccc3Cl)[C@H]2c2ccc(CO)cc2)cc1` was 0.262; that for `COCCCNC(=O)[C@@]1(Sc2ccc(C)cc2)CC(=O)N(Cc2ccccc2Cl)[C@@H]1c1ccc(CO)cc1I` was -0.138; that for `COc1cc(C(O)C2C=CC3C(=O)N(Cc4ccccc4)C(=O)C3N2n2cnnc2)cc(OC)c1OC` (stereo unspecified) was 0.0546.
The molecule `[N-]=[N+]=Nc1ccccc1C[C@]1(C(=O)NCc2ccccc2)COC(c2ccc(OCCCO)cc2)=N1` came in with a composite z-score of 0.212.
Turning to `Cc1ccc(S[C@]2(C(=O)NCc3ccccc3)CC(=O)N(Cc3cc(C(F)(F)F)cc(C(F)(F)F)c3)[C@@H]2c2ccc(CO)cc2I)cc1`, the composite z-score was -0.0622.
`COc1cc2c(cc1OC)CN(C(=O)[C@@H]1[C@H]3C(=O)O[C@H](c4ccccc4)[C@H](c4ccccc4)N3[C@H](c3ccc(O)cc3)[C@@]13C(=O)Nc1ccc(C#CCCO)cc13)CC2` showed a composite z-score of -0.269.
`Cc1ccccc1C(O)C1C=CC2C(=O)NC(=O)C2N1Nc1ccc(Cl)cc1Cl` (stereo unspecified): the composite z-score came out at 2.02.
The value for `C=CCC(OC(C)=O)[C@@H]1[C@@H](N(Cc2ccc(-c3cccc(C(F)(F)F)c3)o2)C(=O)c2ccc(C)cc2)c2cc(OCCCO)ccc2N1C(=O)Cc1ccc(OC)cc1` (stereo partly specified) was 0.0871; that for `COc1ccc([Si](C)(C)[C@@H]2[C@@H](CC(=O)N3Cc4ccccc4C[C@H]3CO)O[C@]3(C(=O)N(Cc4ccc(N5CCC5=O)cc4)c4ccccc43)[C@H]2C)cc1` was 0.177; that for `Cc1ccc(S[C@]2(C(=O)NC(C)C)CC(=O)N(Cc3ccccc3Cl)[C@@H]2c2ccc(CO)cc2)cc1` was -0.0072.
Molecule `CCOC(=O)C[C@H]1[C@H](OC(=O)c2ccc(-c3ccccc3)cc2)[C@@H](NC(=O)CC(C)C)c2cc(OCCCO)ccc2N1C(=O)c1ccccc1` gave a composite z-score of -0.0559.
The molecule `C=C(C(=O)CC[C@H](OC(=O)c1ccccc1-c1ccccc1C(=O)O)c1ccccc1OCCO)C(C)C` yielded a composite z-score of 0.194.
Consider `COCCOC(=O)N1C(=O)[C@@]2(c3cc(C#CC4=CCCCC4)ccc31)[C@H](c1ccc(O)cc1)N1[C@H](c3ccccc3)[C@H](c3ccccc3)OC(=O)[C@H]1[C@@H]2C(=O)NC[C@H](O)c1ccccc1`, for which the composite z-score is 0.0471.
In turn, `NC(=O)[C@H]1[C@@H]2C(=O)O[C@@H](c3ccccc3)[C@@H](c3ccccc3)N2[C@@H](c2ccc(O)cc2)[C@]12C(=O)Nc1ccc(C#CC3=CCCCC3)cc12` yielded a composite z-score of -0.0773.
With `CC1CC/C=C\[C@H]2OC34C=CCN(C(C)(C)C)C(=O)[C@H]3N(C(CO)C(C)C)C(=O)[C@@H]4C2C(=O)O1` (stereo partly specified), the composite z-score was 0.0357.
`O=C(NCCN1CCOCC1)[C@@H]1c2ccccc2C(=O)N(Cc2ccccc2)[C@H]1c1ccc(CO)cc1`: the composite z-score is -0.0228.
Regarding `CC(C)CCC[C@@H](C)[C@H]1CC[C@@]2(C)C3=C(CC[C@]12C)[C@@]1(C)CC[C@H](OC(=O)c2ccccc2)C(C)(C)C1CC3` (stereo partly specified), the composite z-score is -0.248.
`C[C@]1(C(=O)O)c2ccccc2C(=O)N(Cc2ccc(OC(F)(F)F)cc2)[C@H]1c1ccc(CO)cc1`: the composite z-score turned out to be 0.265.
Take `C=CCNC(=O)[C@H]1[C@@H]2C(=O)O[C@@H](c3ccccc3)[C@@H](c3ccccc3)N2[C@@H](c2ccc(O)cc2)[C@]12C(=O)N(C(=O)OCCOC)c1ccc(C#CCC(C(=O)OC)C(=O)OC)cc12`: the composite z-score is -0.0251.
`CCCNC(=O)[C@@]1(Sc2ccc(C)cc2)CC(=O)N(C(C)C)[C@@H]1c1ccc(CO)cc1I`: the composite z-score was -0.039.
As for `COc1ccc([Si](C)(C)[C@H]2[C@H](CCO)O[C@@]3(C(=O)N(Cc4ccccc4)c4ccc(N5CCOC5=O)cc43)[C@@H]2C)cc1`, the composite z-score is -0.135.
The molecule `C=CC1c2cc(O)c(OC)cc2CCN1Cc1ccc([N+](=O)[O-])o1` (stereo unspecified) had a composite z-score of 0.188.
Consider `CCCCC(=O)N(CCN1CCOCC1)[C@@H]1CC(C(=O)NCCO)=C[C@H](Oc2c(I)cc(CO)cc2OC)[C@H]1O`, for which the composite z-score was -0.22.
Consider `C=C[C@@H](C)[C@@H](OC(=O)Nc1ccc(SC)cc1)c1ccc(OCCO)cc1`, for which the composite z-score is 0.0879.
As for `CC(C)C[C@@H]1NC(=O)CNC(=O)[C@@]23C(=O)N[C@@H](Cc4ccccc4)C2[C@H](C)[C@@]2(C)O[C@H]2C3/C=C/C/C=C\CNC1=O` (stereo partly specified), the composite z-score is -0.164.
For `Cc1c(NC(=O)/C(C#N)=C/c2ccccc2Cl)c(=O)n(-c2ccccc2)n1C`, the composite z-score was 0.197.
Turning to `COCCCNC(=O)[C@@]1(c2ccc([N+](=O)[O-])cc2)CC(=O)N(C(C)C)[C@@H]1c1ccc(CO)cc1`, the composite z-score was 0.0223.
In turn, `C=CCC(OC(C)=O)[C@@H]1[C@@H](N(Cc2cccc3ccccc23)C(=O)c2cccc3ccccc23)c2cc(OCCCO)ccc2N1C(=O)c1ccc2ccccc2c1` (stereo partly specified) displayed a composite z-score of -0.179.
Regarding `CC(C)C[C@@H]1NC(=O)[C@H]2C[C@@H](C(=O)NCCCCCN)[C@@H](c3cccc(OCCO)c3)N2C1=O`, the composite z-score is -0.198.
The value for `COC(=O)[C@@]1(Cc2ccccc2)[C@H]2c3cc(C(=O)N4CCCC4)n(CCSCCO)c3C[C@H]2CN1C(=O)c1ccccc1` was 0.361.
The value for `CCOC(=O)C1=C[C@@H](C(C)(C)C)N(S(=O)(=O)c2ccc(C)cc2)[C@H]1c1ccccc1` was -0.162; that for `C=CCN1C(=O)[C@]2(O[C@H](CCO)[C@@H]([Si](C)(C)c3ccc(OC)cc3)[C@@H]2C)c2cc(NC(=O)c3ccc(OC)cc3)ccc21` was 0.401.
The value for `COCCOC(=O)N1C(=O)[C@@]2(c3cc(C#Cc4ccc(OC)cc4)ccc31)[C@H](C(=O)NC[C@H](O)c1ccccc1)[C@H]1C(=O)O[C@H](c3ccccc3)[C@H](c3ccccc3)N1[C@@H]2c1ccc(OCCO)cc1` was -0.0883; that for `CCc1cccc(NC(=O)O[C@H]2[C@H](OC(=O)Nc3ccccc3)[C@H](OC(=O)Nc3ccccc3)[C@@H](OC)O[C@@H]2CO)c1` was 0.306.
